Source: ChEMBL document CHEMBL4296182, “CO-ADD screening of NIH NCI Diversity Set V”
For part of these data: Results with a measured potency or affinity are listed apart.

How the values were obtained:
Staphylococcus aureus = assay: Antibacterial activity against Staphylococcus aureus MRSA ATCC 43300 (CO-ADD:GP_020); MIC in CAMBH media using NBS plates, by Resazurin F(560/590); assay type: functional; settings: Concentration 20 uM, ASSAY_TEST Inhibition of Bacterial Growth, detection method Resazurin, Fluorescence (ex560/em590), MEDIA CAMHB, plate type 384well, CORNING #3640, time 18 hr
Acinetobacter baumannii = assay: Antibacterial activity against Acinetobacter baumannii ATCC 19606 (CO-ADD:GN_034); MIC in CAMBH media using NBS plates, by Resazurin F(560/590); assay type: functional; settings: Concentration 20 uM, ASSAY_TEST Inhibition of Bacterial Growth, detection method Resazurin, Fluorescence (ex560/em590), MEDIA CAMHB, plate type 384well, CORNING #3640, time 18 hr
Escherichia coli = assay: Antibacterial activity against Escherichia coli ATCC 25922 (CO-ADD:GN_001); MIC in CAMBH media using NBS plates, by Resazurin F(560/590); assay type: functional; settings: Concentration 20 uM, ASSAY_TEST Inhibition of Bacterial Growth, detection method Resazurin, Fluorescence (ex560/em590), MEDIA CAMHB, plate type 384well, CORNING #3640, time 18 hr
Klebsiella pneumoniae = settings: Concentration 20 uM; ASSAY_TEST Inhibition of Bacterial Growth; detection method Absorption (OD600); MEDIA CAMHB; plate type 384well; NBS; CORNING #3640; time 18 hr
Candida albicans = settings: 20 µM
Cryptococcus neoformans = settings: Concentration 20 uM; ASSAY_TEST Inhibition of Fungal Growth; detection method Resazurin; Absorption (OD600-OD570); plate type 384well; NBS; CORNING #3640

| Compound | Inhibition (Staphylococcus aureus) | Inhibition (Acinetobacter baumannii) | Inhibition (Escherichia coli) | Inhibition (Klebsiella pneumoniae) | Inhibition (Candida albicans) | Inhibition (Cryptococcus neoformans) |
| --- | --- | --- | --- | --- | --- | --- |
| CCOC(=O)c1cnc(SCC)nc1O | 11.19% | -12.25% | 0.66% | 10.25% | 0.68% | -8.17% |
| COc1ccc(CN2CCOC2=O)cc1OC | 2.93% | -8.7% | 2.98% | 20.13% | -0.97% | -5.16% |
| CN(C)CCCN1c2ccc3ccccc3c2Sc2cccc(Cl)c21 | -10.96% | 0.47% | 9.47% | 8.34% | 0.69% | 12.55% |
| CSc1cccc(NC(=O)Nc2ccccc2C(N)=O)c1 | 1.7% | 10.06% | 13.89% | 12.71% | -0.32% | -13.91% |
| C=C(C)c1nc(Oc2ccccc2)nc(Oc2ccccc2)n1 | 19.07% | 6.26% | 6.34% | 11.06% | 0.6% | -9.97% |
| CSc1ccc(NC(=O)Nc2ccccc2C(N)=O)cc1 | 16.3% | 11.66% | 11.12% | 15.39% | 4.24% | 3.99% |
| Nc1nc(S)c2ncn(C3CCCC3)c2n1 | 16.34% | -8.37% | 6.43% | 18.77% | -3.88% | -14.08% |
| O=C(Nc1cccc2ccccc12)c1ccccc1 | 1.57% | -13.68% | 5.05% | -4.37% | 0.1% | -4.91% |
| COc1ccc(NC(=O)c2cc3ccc4c5ccccc5[nH]c4c3cc2O)cc1 | 16.09% | 5.56% | 1.69% | 7.19% | -5.12% | 1.29% |
| O=c1nc(Nc2cccc(Cl)c2)oc2cc(Cl)oc(=O)c12 | 6.93% | 3.28% | 2.7% | 6.71% | 20.4% | -13.47% |
| CC(=O)Oc1ccc(C(c2ccc(OC(C)=O)cc2)c2ccccn2)cc1 [BISACODYL] | 25.36% | -9.02% | 15.4% | 14.3% | 0.53% | -1.75% |
| O=c1cc2oc3cc(O)c(O)cc3c(-c3ccccc3O)c-2cc1O | -11.77% | -19.46% | 15.45% | 16.39% | 44.4% | -6.63% |
| CCCCNC(=O)Nc1ccccc1CC | 14.67% | 10.42% | 0.25% | 11.35% | 3.55% | -6.96% |
| Cc1c(Cl)ccc2c(C(=O)O)cc(-c3ccccc3)nc12 | -8.14% | 11.6% | 2.11% | 26.83% | 2.48% | 13.39% |
| Cn1cnc2ncnn2c1=S | 0.31% | -8.2% | -1.17% | -0.39% | 2.7% | -8.45% |
| CC(=O)[C@H]1CC[C@H]2[C@@H]3CCC4=CC(=O)C=C[C@]4(C)[C@H]3C(=O)C[C@]12C | 11.15% | -7.04% | -4.55% | 23.74% | 4.8% | -6.32% |
| CN1CCC=C(C(=O)N2c3ccccc3Sc3ccc(Cl)cc32)C1.O=C(O)CCC(=O)O | 8.59% | -10% | 17.87% | -0.76% | -1.22% | -4.64% |
| O=C1OCC/C1=C\NCCCCCCCCN/C=C1\CCOC1=O | -2.67% | 17.83% | 3.41% | 9.43% | 0.08% | -12.67% |
| Nc1ncnc2c1ncn2C1OC(CO)C(O)C1N (stereo not given) | -5.5% | -14.65% | 5.58% | 3.14% | -0.11% | -5.11% |
| CN1CCc2ccccc2C1Cc1ccccc1NC(=O)c1sc2ccccc2c1Cl (stereo not given) | 1.84% | -6.84% | 0.33% | 11.11% | 2.39% | -3.5% |
| CSc1nc(Cl)c(Br)c(Nc2cnc(O)nc2O)n1 | 5.42% | 6.52% | -1.71% | 4.64% | -2.17% | 0.33% |
| O=C(O)c1ccccc1C(=O)Nc1ccccc1[N+](=O)[O-] | 3.12% | 5.2% | 12.47% | 12.98% | 4.76% | -12.04% |
| Cn1c(=O)c2nc(N3CCCCC3)[nH]c2n(C)c1=O | 0.06% | -5.37% | 9.83% | 1.37% | -1.65% | -9.97% |
| Nc1cc(O)nc2ncnn12 | 9.25% | -2.47% | 7.96% | 6.69% | -0.84% | -4.53% |
| O=[N+]([O-])c1ccc(-c2ncc(-c3ccc(Br)cc3)o2)cc1 | 5.59% | 6.16% | 2.7% | 5.71% | 5.85% | -3.69% |
